PglD inh: blocks C. jejuni PglD acetyltransferase activity; inhibition, % at 12.5 µM; purified PglD enzyme, DTNB colorimetric CoA detection; hit rate 0.098% among 360,000; AID 602405; in the data active means inhibition above about 16%, passing the limit was not always enough
C2C12 statin: protects C2C12 myotubes from simvastatin toxicity | hit rate 0.78% among 330,000 | AID 602340 | rescue of ATP level, % at 7.49 µM | ATP luminescence, 48 h; scaled: DMSO 0, geranylgeraniol control 100;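 active means mean ATP rescue above about 67%, or every replicate alone reaching that limit, limit read from the data, passing the limit was not always enough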;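 further: myotubes were challenged with 10 µM simvastatin during compound exposure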
CFTR F508del cor: correctors of CFTR F508del function in bronchial epithelial cells; CFBE cells, YFP halide quenching; stimulated with forskolin plus potentiator P3; % fluorescence drop versus neutral controls; activity (quench increase), % at 7.58 µM; hit rate 0.36% among 350,000;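 active means mean added fluorescence quench of at least 8% versus neutral control, with both replicates also reaching 8%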;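 further: cells transiently co-express mutant CFTR-F508del with the halide-sensitive YFP; corrector assay measuring rescue of mutant channel to the surface after 24 h compound exposure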
ARNT-TACC3 inh: disruptors of human ARNT/TACC3 interaction | AlphaScreen His-ARNT PAS-B/GST-TACC3 binding, luminescence; TACC3 fragment carries E629A point mutation | inhibition, % at 9.99 µM | hit rate 0.66% among 390,000;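 active means mean inhibition of replicates at least 50% and at least half of replicates each reaching 50%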
Each line names hits and unclear results; the compound was inactive in the other large screens. An excerpt weighted towards active compounds, which were near 1.4% of everything screened.

O=C(C[C@@H]1C=C[C@H](NS(=O)(=O)c2ccccc2)[C@@H](CO)O1)N1CCN(c2ccccc2)CC1	none (no result: PglD inh, C2C12 statin, ARNT-TACC3 inh)
CCN(CC)CCC(c1ccc(N(C)C)cc1)c1c(O)cc(OC)cc1OC (configuration not stated)	ARNT-TACC3 inh 30
COc1ccc2[nH]c(C(=O)N/N=C/c3ccc(OC)c(O)c3)cc2c1	CFTR F508del cor 11.2 (no result: PglD inh, C2C12 statin)
CCN(CC)C(=S)SSC(=S)N(CC)CC	CFTR F508del cor 14.1
O=C(C[C@@H]1C[C@@H]2c3cc(NC(=O)NC4CCCCC4)ccc3O[C@@H]2[C@@H](CO)O1)NCc1cccnc1	PglD inh 54
CCC(=O)N[C@@H]1CC[C@H](CC(=O)NCc2ccccc2F)O[C@H]1CO	none
CCCCN(C)C1=CC2=CC(=C(C#N)C#N)CCC2CC1 (configuration not stated)	CFTR F508del cor 34 (no result: PglD inh, C2C12 statin, ARNT-TACC3 inh)
O=C(NCc1ccc(F)cc1)C1CC(=O)N(CCc2ccccc2)C1 (configuration not stated)	none (no result: PglD inh, CFTR F508del cor)
O=C(NCCc1ccccc1)C(=O)NCC1OCCN1S(=O)(=O)c1ccc2c(c1)OCCO2 (configuration not stated)	none
CN[C@H]1CCc2cc(OC)c(OC)c(OC)c2-c2ccc(N(C)CC(OC)OC)c(=O)cc21	CFTR F508del cor 10.8
CCC(C(=O)Nc1ccccc1-c1ccccc1)c1ccccc1 (configuration not stated)	C2C12 statin 113 (no result: CFTR F508del cor)
Cc1ccc2[nH]c3nc(SCCN4CCOCC4)nnc3c2c1	none (no result: CFTR F508del cor)
CCc1ccc(NC(=O)Cn2c(=O)n(CCCC(=O)NCc3ccco3)c(=O)c3ccccc32)cc1	none (no result: C2C12 statin, CFTR F508del cor)
COc1ccc(C2(CNC(=O)CCC(=O)O)CCCC2)cc1	C2C12 statin 86.5 (no result: CFTR F508del cor)
COc1ccc(CN(C)C[C@H]2Oc3ccc(NS(=O)(=O)c4ccc(Cl)cc4)cc3CC(=O)N([C@@H](C)CO)C[C@@H]2C)cc1	C2C12 statin 86
Cc1ccc(C(=O)Nc2cccc(C(F)(F)F)c2)cc1Nc1cnccn1	CFTR F508del cor 10
CCN(CC)CCn1c2ccccc2c2nc3ccccc3nc21	CFTR F508del cor 24
CNC(=O)C[C@H]1CC[C@@H]2[C@@H](COc3ccc(NC(=O)NCc4ccccc4)cc3C(=O)N2C)O1	none
COc1ccc2c3c(n(C)c2c1)[C@H](CO)N(C(C)=O)CC31CCN(S(=O)(=O)c2ccccc2)CC1	none (no result: PglD inh, C2C12 statin, ARNT-TACC3 inh)
CCn1c(SCC(=O)N/N=C/c2ccc(O)c(OC)c2)nc2ccccc21	CFTR F508del cor 8.3 (no result: PglD inh, C2C12 statin)
COC(=O)C1=CN(c2ccc3c(c2)OCO3)C(N)=C(C#N)C1c1cccc(F)c1 (configuration not stated)	CFTR F508del cor 11.2 (no result: PglD inh, C2C12 statin, ARNT-TACC3 inh)
CCCC#Cc1cnc2c(c1)C(=O)N([C@@H](C)CO)C[C@@H](C)[C@H](CN(C)C(=O)Nc1ccccc1F)O2	none
Cc1ccc(/C=N/NC(=O)c2ccc3ccccc3c2)s1	CFTR F508del cor 11
CC1CCCCC1NC(=O)CCNC(=O)N1CC(=O)Nc2ccccc21 (configuration not stated)	C2C12 statin 119.1
C[C@@H]1CN([C@H](C)CO)S(=O)(=O)c2ccc(C#CC3CC3)cc2O[C@@H]1CN(C)Cc1ccc(F)cc1	none
COc1cc(/C=C(\C#N)C(=O)c2c[nH]c3ccccc23)cc(OC)c1O	CFTR F508del cor 17.2
O=C(O)CCCCCN1C(=O)/C(=C\c2ccc(-c3ccc(Cl)cc3)o2)SC1=S	C2C12 statin 132.5
COc1ccccc1N=C1SC(C(=O)Nc2cccc(Cl)c2Cl)C(N)=C1C(N)=O (configuration not stated)	CFTR F508del cor 9.5 (no result: PglD inh, C2C12 statin)
Cc1c(C(=O)N/N=C/c2c(O)ccc3ccccc23)nnn1-c1nonc1N	CFTR F508del cor 14
O=C(CS(=O)(=O)c1ccccc1)Nc1ncc([N+](=O)[O-])s1	none
Cc1cc(S(=O)(=O)Nc2ccccc2C(=O)O)ccc1Cl	C2C12 statin 73
COc1cccc(C(=O)N2C[C@H]3[C@@H](c4ccccc42)[C@@H](CO)N3C(C)=O)c1	none
Cc1nn(C)cc1CNC(=O)Nc1ccc(Br)cc1Cl	none (no result: CFTR F508del cor)
CCC(=O)Nc1ccc2c(c1)OC[C@H](C)N(Cc1ccccn1)C[C@@H](C)[C@@H](OC)CN(C)C2=O	none
O=C(O)c1ncn(Cc2ccc(Br)cc2)c1C(=O)O	ARNT-TACC3 inh 46.0 (no result: PglD inh, C2C12 statin)
N#Cc1ccc(-c2ccc3c(c2)[C@H]2[C@H](CCN2C(=O)C2CCCC2)[C@@H](CO)N3)cc1	none (no result: PglD inh, C2C12 statin, ARNT-TACC3 inh)
Cc1ccc(NC(=O)COC(=O)c2nn(-c3ccc(Cl)cc3)cc2O)cc1	none
COc1ccc(-c2ncc3ccccn23)cc1	C2C12 statin 99 (no result: CFTR F508del cor)
CCC(=O)Nc1ccc2c(c1)OC[C@@H](C)N(C(=O)C1CCC1)C[C@H](C)[C@H](OC)CN(C)C2=O	none
O=C(O)c1ccccc1NS(=O)(=O)c1ccc2ccccc2c1	none
COc1cccc(C(=O)Nc2ccc(N(C)C)cc2)c1OC	C2C12 statin 90 (no result: CFTR F508del cor)
CCS(=O)(=O)N1CCC2(CC1)CN(S(=O)(=O)c1cn(C)cn1)[C@@H](CO)c1[nH]c3cc(OC)ccc3c12	none (no result: PglD inh, C2C12 statin, ARNT-TACC3 inh)
CC(=O)C1=C(C)NC(SCc2cccc([N+](=O)[O-])c2)=C(C#N)C1c1ccco1 (configuration not stated)	C2C12 statin 143.4 (no result: CFTR F508del cor)
COc1ccc(CNC(=O)C2CCCN(S(=O)(=O)c3ccc4c(c3)CCCN4C(C)=O)C2)cc1 (configuration not stated)	C2C12 statin 120
COC1=C(Nc2ccc(OC)cc2)C(=O)C(OC)=C(Nc2ccc(OC)cc2)C1=O	none
O=S(=O)(O)c1cc(O)c(N=Nc2ccc(O)cc2O)c2ccccc12	ARNT-TACC3 inh 93
O=C(COc1ccc(Cl)cc1)NCCCn1ccnc1	C2C12 statin 72, ARNT-TACC3 inh 47 (no result: CFTR F508del cor)
NC1=NC(=Nc2ccccc2)c2ccccc21	C2C12 statin 134.1 (no result: CFTR F508del cor)
COc1cccc(CN2C[C@@H]3N[C@H](C2)C3c2ccc(-c3ccccc3OC)cc2)c1 (some centres not stated)	none (no result: PglD inh, C2C12 statin, ARNT-TACC3 inh)
O=C(CCNC(=O)N1CC(=O)Nc2ccccc21)Nc1ccc(Cl)cc1	none
CCC(=O)Nc1ccc2c(c1)OC[C@@H](C)N(Cc1ccccn1)C[C@@H](C)[C@H](OC)CN(C)C2=O	PglD inh 18 (no result: ARNT-TACC3 inh)
O=C(C[C@H]1CC[C@@H]2[C@H](COC[C@H](O)CN2C(=O)c2ccccc2)O1)NC1Cc2ccccc2C1	none
CCCNC(=O)C(CC)NC(=O)c1ccc(C#N)cc1 (configuration not stated)	none
COc1ccc(NC(=O)Nc2cccc3c2O[C@@H](CN(C)C(=O)Nc2ccc(OC)cc2)[C@H](C)CN([C@@H](C)CO)C3=O)cc1	none
CCc1c(C)sc(NC(=O)c2ccco2)c1C(=O)N1CCOCC1	none (no result: CFTR F508del cor)
N#Cc1cccc(-c2ccc3c(c2)[C@H]2[C@H](CCN2Cc2cncnc2)[C@@H](CO)N3)c1	none
C[C@@H]1CCCCO[C@H](CN(C)C(=O)CCCN(C)C)[C@H](C)CN([C@@H](C)CO)C(=O)c2cc(NC(=O)C3CCCCC3)ccc2O1	none (no result: C2C12 statin)
N#Cc1cccc(-c2ccc3c(c2)[C@H]2[C@H](CCN2Cc2ccncc2)[C@H](CO)N3)c1	ARNT-TACC3 inh 14
CCCNc1ncc2c(=O)[nH][nH]c(=O)c2n1	ARNT-TACC3 inh 81
C[C@H](CO)N1C[C@H](C)[C@@H](CN(C)CC2CCCC2)Oc2ncc(C#Cc3ccncc3)cc2C1=O	C2C12 statin 103
CCCC#Cc1ccc([C@H]2[C@@H](CO)N(C(=O)NC(C)C)[C@@H]2CNC(C)=O)cc1	none (no result: PglD inh, C2C12 statin, ARNT-TACC3 inh)
